Measurements from PubChem BioAssay AID2284138 (EPA ToxCast).
Results filed as inconclusive are left out. Activity calls are given as the source filed them. The calls were made as follows: active = hit-call score of the fitted dose curve at least 0.9, where 1 is the maximum; inactive = score below 0.9.

target: human ROCK1 AGC Kinase, ROCK1 (gene 6093) (UniProt Q13464); assay: ERF_FR_ENZ_hROCK1: Eurofins (ERF) Enzymatic Radiometric [Km ATP] KinaseProfiler LeadHunter Assay for human ROCK1 AGC Kinase
Experimental: ERF_FR_ENZ_hROCK1 is a biochemical, single-readout assay that uses extracted gene-proteins in a cell-free assay. Measurements were taken 0.33 hour after chemical dosing in a 96-well plate. See ROCK1 Human AGC Kinase Enzymatic LANCE Assay [Km ATP], Cerep.ERF_FR_ENZ_hROCK1 is an assay component calculated from the ERF_FR_ENZ_hROCK1 assay. It is designed to measure enzyme activity using a type of enzyme reporter as detected by fluorescence intensity with LANCE technology.Data from the assay component ERF_FR_ENZ_hROCK1 was analyzed at the assay endpoint, ERF_FR_ENZ_hROCK1, in the positive analysis fitting direction relative to DMSO as the negative control and baseline of activity. Using a type of enzyme reporter, loss-of-signal activity can be used to understand changes in enzymatic activity as they relate to gene ROCK1. To generalize the intended target to other relatable targets, this assay endpoint is annotated to the kinase intended target family, where the subfamily is serine/threonine kinase.
ROCK-I (h) is incubated with 8 mM MOPS pH 7.0, 0.2 mM EDTA, 30 uM […], 10 mM MgAcetate and [gamma-33P]-ATP (specific activity and concentration as required). The reaction is initiated by the addition of the Mg/ATP mix. After incubation for 40 minutes at room temperature, the reaction is stopped by the addition of phosphoric acid to a concentration of 0.5%. […]

Chain of human ROCK1 AGC Kinase, ROCK1 (gene 6093) (Q13464 whole entry, looked up): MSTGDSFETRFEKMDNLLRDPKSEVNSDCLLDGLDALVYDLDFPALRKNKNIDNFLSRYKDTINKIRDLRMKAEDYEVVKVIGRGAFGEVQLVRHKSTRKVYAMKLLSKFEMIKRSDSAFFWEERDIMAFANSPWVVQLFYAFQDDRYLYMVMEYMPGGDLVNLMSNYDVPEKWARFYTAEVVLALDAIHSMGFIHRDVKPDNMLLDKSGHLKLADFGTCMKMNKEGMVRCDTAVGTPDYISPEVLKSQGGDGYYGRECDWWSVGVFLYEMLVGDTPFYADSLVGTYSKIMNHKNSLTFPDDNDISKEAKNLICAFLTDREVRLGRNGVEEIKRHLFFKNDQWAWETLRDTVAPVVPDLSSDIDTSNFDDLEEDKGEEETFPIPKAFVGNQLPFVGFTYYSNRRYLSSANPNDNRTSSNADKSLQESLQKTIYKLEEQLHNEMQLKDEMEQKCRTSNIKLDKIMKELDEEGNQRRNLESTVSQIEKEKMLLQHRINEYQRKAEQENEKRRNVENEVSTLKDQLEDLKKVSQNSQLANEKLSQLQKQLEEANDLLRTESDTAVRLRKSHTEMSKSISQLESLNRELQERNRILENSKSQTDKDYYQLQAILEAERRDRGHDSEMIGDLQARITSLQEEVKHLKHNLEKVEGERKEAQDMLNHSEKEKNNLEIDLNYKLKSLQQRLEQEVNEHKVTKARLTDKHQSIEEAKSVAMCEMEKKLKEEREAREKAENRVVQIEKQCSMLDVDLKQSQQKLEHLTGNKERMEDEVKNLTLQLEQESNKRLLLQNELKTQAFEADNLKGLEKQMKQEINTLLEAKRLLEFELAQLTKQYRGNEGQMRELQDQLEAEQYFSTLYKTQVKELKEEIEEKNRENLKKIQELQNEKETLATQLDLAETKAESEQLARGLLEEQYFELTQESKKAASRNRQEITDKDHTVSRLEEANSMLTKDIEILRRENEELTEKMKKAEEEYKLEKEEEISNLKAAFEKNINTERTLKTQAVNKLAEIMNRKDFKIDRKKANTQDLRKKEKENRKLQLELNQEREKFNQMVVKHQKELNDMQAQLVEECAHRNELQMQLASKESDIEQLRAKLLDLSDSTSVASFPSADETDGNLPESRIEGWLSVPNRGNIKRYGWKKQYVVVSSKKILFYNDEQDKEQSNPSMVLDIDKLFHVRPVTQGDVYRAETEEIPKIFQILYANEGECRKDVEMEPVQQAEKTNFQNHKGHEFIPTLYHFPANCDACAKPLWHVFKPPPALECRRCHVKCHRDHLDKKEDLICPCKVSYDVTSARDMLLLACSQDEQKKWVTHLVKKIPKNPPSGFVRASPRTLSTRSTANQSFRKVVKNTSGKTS

| Structure (SMILES) | outcome |
| --- | --- |
| COc1cc(CCC(=O)CC(=O)CCc2ccc(O)c(OC)c2)ccc1O | inactive |
| O=C(/C=C/c1ccc(O)cc1)CC(=O)/C=C/c1ccc(O)cc1 | inactive |
